Reference: PubChem BioAssay (NCI)
This is part of a sample that, as a whole, favours compounds with a hit. Of some 83,000 tested, about 20% had one in any assay.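 Assay: single dose, 48 h. Readout: percent growth (0 = no net growth; negative = cell death). Active: <10.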 Unmarked numbers belong to inactive results. Active and inactive are the calls of the source.

Legend:
Test in all cases: NCI-60 one-dose screen, 48 h (100 = growth as untreated, 0 = no growth, -100 = all killed)
Settings in all cases: 10 µM unless noted
DU-145 prostate = system: DU-145 prostate
K-562 leukemia = system: K-562 leukemia
MALME-3M melanoma = system: MALME-3M melanoma
MDA-MB-231 breast = system: MDA-MB-231 breast
RXF 393 renal = system: RXF 393 renal
SF-268 CNS = system: SF-268 CNS
SF-295 CNS = system: SF-295 CNS
SF-539 CNS = system: SF-539 CNS
UACC-257 melanoma = system: UACC-257 melanoma
M14 melanoma = system: M14 melanoma
HCT-15 colon = system: HCT-15 colon
HT29 colon = system: HT29 colon
SNB-75 CNS = system: SNB-75 CNS
SNB-19 CNS = system: SNB-19 CNS
U251 CNS = system: U251 CNS
PC-3 prostate = system: PC-3 prostate
SK-MEL-5 melanoma = system: SK-MEL-5 melanoma
UACC-62 melanoma = system: UACC-62 melanoma
LOX IMVI melanoma = system: LOX IMVI melanoma
SK-MEL-28 melanoma = system: SK-MEL-28 melanoma

SMILES | growth (DU-145 prostate) | growth (K-562 leukemia) | growth (MALME-3M melanoma) | growth (MDA-MB-231 breast) | growth (RXF 393 renal) | growth (SF-268 CNS) | growth (SF-295 CNS) | growth (SF-539 CNS) | growth (UACC-257 melanoma) | growth (M14 melanoma) | growth (HCT-15 colon) | growth (HT29 colon) | growth (SNB-75 CNS) | growth (SNB-19 CNS) [%] | growth (U251 CNS) | growth (PC-3 prostate) | growth (SK-MEL-5 melanoma) | growth (UACC-62 melanoma) | growth (LOX IMVI melanoma) | growth (SK-MEL-28 melanoma)
CNC(=O)c1cc(Oc2ccc3c(c2)sc2nc(-c4ccc(NC(C)=O)cc4)cn23)ccn1 | 23.1% | 50.5% | 71.8% | 59.5% | 8.2% (active) | 64% | 26.2% | 62.8% | 70.9% | 46.5% | 53% | 34.7% | -0.726% (active) | 55.2 | 40.7% | 36.6% | 31.7% | 46.7% | 60.9% | 70%
COc1cc(NCC(=O)Nc2cc(Nc3ccc(C)cc3)ncn2)c(Cl)c(OC)c1Cl | 102% | 80.6% | 111% | 64.2% | 118% | 88.6% | 82.8% | 95.5% | 89% | 88.4% | 89.9% | 95.3% | 78.4% | 95.9 | 87.2% | 69.1% | 91.6% | 75.3% | 84.5% | 107%
COc1ccc(-c2cc(-c3nnc(SCC(=O)Nc4ccc(/C(C)=N\O)cc4)n3-c3ccccc3)c3cc(OC)ccc3n2)cc1 | 85% | 48% | 105% | 46.1% | 83.6% | 71.4% | 80.3% | 82.6% | 71% | 70.1% | 70% | 79.8% | 80.3% | 77.9 | 78.1% | 61.1% | 83.8% | 49% | -36.4% (active) | 95.4%
COc1cc(C(=O)Nc2cc(OC)c3ccn(C)c3c2)cc2c1C[C@]1(C)CC[C@@H](O)C(C)(C)[C@H]1O2 | 32.1% | 9.98% (active) | 31% | 30.6% | -32.8% (active) | 27.3% | -44.2% (active) | -26.1% (active) | 32.5% | -32.7% (active) | 20.9% | 5.58% (active) | -9.5% (active) | 33.3 | 16.5% | 3.01% (active) | -34.8% (active) | -8.05% (active) | -14.6% (active) | 13.4%
C=C(C)[C@@H]1CC[C@]2(C(=O)OCCCC[P+](c3ccccc3)(c3ccccc3)c3ccccc3)CC[C@]3(C)[C@H](CC[C@@H]4[C@@]5(C)CC[C@H](OC(=O)C(Cl)Cl)C(C)(C)[C@@H]5CC[C@]43C)[C@@H]12 | 14.4% | -35.9% (active) | -85.7% (active) | -49.8% (active) | -80.8% (active) | -15.7% (active) | -76.9% (active) | -44.2% (active) | -61% (active) | -56.1% (active) | -8.59% (active) | 3% (active) | -46.6% (active) | 11 | -37.1% (active) | -26.2% (active) | -99.4% (active) | -43.2% (active) | -93.7% (active) | -63.4% (active)
O=C(Nc1cc(=O)[nH]c(=O)[nH]1)C(Cl)Cl | 113% | 99.2% | 96.7% | 102% | 106% | 99.9% | 105% | 106% | 96.5% | 106% | 103% | 102% | 96.9% | 99 | 99.5% | 92% | 102% | 88.9% | 100% | 111%
COc1ccc2[nH]c(=O)c(/C=C/C(=O)/C=C/c3ccc(O)c(OC)c3)cc2c1 | 8.26% (active) | 4.67% (active) | 52.8% | 18.3% | -76.7% (active) | 9.98% (active) | 17.5% | 8.47% (active) | 40.3% | -32.4% (active) | 2.08% (active) | -38.7% (active) | 59.8% | 36.3 | -13% (active) | 9.53% (active) | 9.36% (active) | 10.8% | -36% (active) | 16.8%
O=C(Nc1ccc2ncnc(Nc3cccc(C(F)(F)F)c3)c2c1)c1cccs1 | 39.6% | 26.3% | 106% | 54.3% | 66.2% | 51.4% | 44% | 87.7% | 103% | 49.5% | 38.9% | 18% | 89.2% | 40.1 | 17% | 20.9% | 61.1% | 67.5% | 65.5% | 89.1%
COc1ccc(/C(=N\O)c2cc(C)c(OC)c(C)c2)cc1O | 29.4% | 12% | 67% | 24.8% | 62.9% | 30.4% | 29.7% | 2.65% (active) | 70% | 13.6% | 16.3% | -8.4% (active) | 38.4% | 29.8 | 22.1% | 37.6% | -7.18% (active) | 35.3% | 24.2% | 55.4%
COC1=CC2C=C(C3N(c4ccccc4)NC(=O)[C@@H]4CCCN34)C(=O)NC2C=C1 (stereo not given in full) | 112% | 93.3% | 113% | 111% | 116% | 99.8% | 103% | 109% | 108% | 101% | 101% | 102% | 85% | 104 | 110% | 102% | 102% | 104% | 92.8% | 108%
COc1cc(C2=NN(C=O)C(c3cccc(Nc4ccnc5cc(C(F)(F)F)ccc45)c3)C2)cc(OC)c1OC (stereo not given) | 40% | 37.8% | 86.3% | 58.1% | 72.4% | 46.6% | 65.2% | 77% | 81.2% | 15.4% | 49.2% | 15.3% | 77.7% | 64.2 | 55.8% | 31.7% | 43% | 75.4% | 43.1% | 50.6%
CCOC(=O)c1c(C)nc2c(c1N)/C(=C/c1cccs1)C(=O)N2c1ccc(OC)cc1 | 44.5% | 59.1% | 26.9% | 36.5% | -23.1% (active) | 47.6% | 47.2% | 7.71% (active) | 36.1% | 58.2% | 72.8% | 51.3% | 30.6% | 42.2 | 12.4% | 35% | 45.7% | 38.3% | 37.6% | 37%
COc1cc(C)ccc1Oc1nc(Nc2ccc(N3CCOCC3)cc2)ncc1N=Cc1cc(C(F)(F)F)cc(C(F)(F)F)c1 | 83.7% | 37.7% | 91.7% | 82.9% | 38.4% | 69% | 75.8% | 73.8% | 79.2% | 77.7% | 92% | 64.5% | 40.1% | 94.4 | 71.5% | 77.4% | 91% | 81% | 61.3% | 96.7%
COc1cc([C@H](C)c2ccc3ccccc3c2)cc(OC)c1OC | 17.6% | 8.51% (active) | 64% | 33.8% | -10.5% (active) | 55.3% | 13.5% | -19.3% (active) | 51.4% | 17.5% | 21.7% | 8.72% (active) | 0.258% (active) | 32.7 | 19.6% | 30.5% | 18.1% | 32.5% | 48.6% | 61.8%
C=C1C(=O)O[C@H]2[C@H]1CC/C(COC(=O)Nc1nc3ccccc3[nH]1)=C\CC[C@@]1(C)O[C@@H]21 | 36.3% | 13.5% | 48.6% | 66.1% | 30.6% | 94.3% | 107% | 61.1% | 76.2% | 46.4% | 25.3% | 42.2% | 75.7% | 91.1 | 90.2% | 67.5% | 83.7% | 53.9% | 69.6% | 61.4%
CC(=O)c1cc2c(N)c(C(=O)Nc3ccccn3)sc2nc1C | 90.8% | 97.6% | 90.1% | 87.1% | 86.4% | 93% | 71.6% | 84.9% | 86.4% | 54.9% | 82.8% | 85.5% | 75.1% | 82.4 | 77.7% | 99.3% | 64.5% | 57.8% | 91.6% | 82.1%
O=C(Nc1nc2ccc(C(F)(F)F)cc2s1)c1cc(Cl)ccc1O | 25.9% | 5.73% (active) | -16.6% (active) | -10.5% (active) | -2.8% (active) | 19.5% | -31.2% (active) | 14.6% | -8.55% (active) | 15.1% | 7.56% (active) | -18% (active) | 16.8% | 20.5 | 8.44% (active) | 7.15% (active) | -46.1% (active) | 13.3% | 5.71% (active) | 26.6%
